CYP2C9 inhib – inhibitors of human CYP2C9; inhibition, % at 5 µM; actives 20% (n = 96,000); AID 777; P11712; CYP2C9 Supersomes, luciferin-H conversion, luminescence;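 active = blocking of liver enzyme CYP2C9 beyond about 50% at 5 µM, limit read from the data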
CYP2C9 activ – activators of human CYP2C9. activation factor at 5 µM. recombinant CYP2C9, luciferin-H conversion, luminescence; stronger effect = higher value; factor 1 = untreated enzyme, 0 = blocked. P11712. actives 1.4% (n = 96,000);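 active = activation factor of 2 or more for CYP2C9 at a 5 µM dose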;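 also: 0 = sulfaphenazole-blocked wells and 1 = vehicle-only wells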
CYP2C19 act – activators of human cytochrome P450 2C19; P33261; recombinant CYP2C19, luciferin-H EGE luminescence; stronger effect = higher value; 0 = fully inhibited enzyme, 1 = untreated enzyme; activation factor at 5 µM; 96,000 tested, under 10 active;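 active = activation factor of at least 2 at 5 µM in the primary screen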;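 also: 0 = wells with 2.5 mM tranylcypromine and 1 = vehicle-only wells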
Target sequence (P33261 whole entry, looked up): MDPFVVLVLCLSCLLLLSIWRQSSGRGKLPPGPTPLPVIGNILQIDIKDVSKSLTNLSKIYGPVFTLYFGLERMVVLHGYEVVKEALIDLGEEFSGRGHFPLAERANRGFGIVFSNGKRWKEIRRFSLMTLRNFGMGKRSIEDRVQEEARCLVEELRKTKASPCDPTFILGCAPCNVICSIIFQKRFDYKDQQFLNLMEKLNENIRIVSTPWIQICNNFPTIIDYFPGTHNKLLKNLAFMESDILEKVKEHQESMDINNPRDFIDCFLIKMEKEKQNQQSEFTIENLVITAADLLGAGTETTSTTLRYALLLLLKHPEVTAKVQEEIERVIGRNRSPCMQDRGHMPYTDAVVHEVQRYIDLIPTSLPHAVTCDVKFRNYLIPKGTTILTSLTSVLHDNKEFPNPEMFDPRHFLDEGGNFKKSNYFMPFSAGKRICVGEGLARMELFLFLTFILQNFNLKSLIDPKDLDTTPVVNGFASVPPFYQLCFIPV
CD11b adhes inh – inhibitors of human CD11b/CD18 binding to fibrinogen | K562 CD11b/CD18 adhesion to fibrinogen, ATPlite luminescence; Mn2+ added to activate the integrin | P05107+P11215 | inhibition, % at 10 µM | actives 0.54% (n = 93,000);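 active = primary inhibition of 50% or more at 10 µM, then 40% or more on retest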
CD11b adhes enh – CD11b/CD18-fibrinogen binding enhancement. P05107+P11215. K562 CD11b/CD18 adhesion to fibrinogen, ATPlite luminescence. activation, % at 10 µM. actives 0.07% (n = 93,000). AID 1499;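 active = 10 µM primary screen giving 50% or more activity, confirmed by 40% or more on retest at that dose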
CYP2C19 inh – inhibitors of human CYP2C19 | P33261 | CYP2C19 Supersomes, luciferin-H EGE luminescence, 30 min | inhibition, % at 5 µM | actives 21% (n = 96,000);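 active = CYP2C19 inhibition above a set limit at 5 µM in the primary screen, cut at about 50% in these data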;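 also: plate controls were negative control wells for no effect and 2.5 mM tranylcypromine positive control for full effect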
* marks the source's active call; other numbers are inactive results; . = not tested or not shown. Compounds with a hit are over-represented: about 28% of the library has one in this group of screens.

SMILES | CYP2C9 inhib | CYP2C9 activ | CYP2C19 act | CD11b adhes inh | CD11b adhes enh | CYP2C19 inh
CCOC(=O)C(CC)n1nc(C)n2c(cc3occc32)c1=O (configuration not stated) | 71* | 0.3 | 0.9 | -3 | -1 | 12
CC(SCCc1ccccn1)C(=O)O (configuration not stated) | -7 | 1.1 | 0.8 | -6 | -1 | 16
Cc1occc1-c1nnc(SCC(=O)NC(C)(C)C)n1C(C)c1ccccc1 (configuration not stated) | 18 | 0.8 | 1 | 15 | 9 | -2
O=C(Cn1nc(C(F)F)cc1C1CC1)NCCC1=CCCCC1 | 0 | 1 | 0.3 | 10 | -3 | 68*
Cc1cc(NC(=O)c2cc([N+](=O)[O-])cc([N+](=O)[O-])c2)n(-c2ccccc2)n1 | . | . | . | -4 | 4 | .
CCOc1ccc2nc(SCC(=O)NC(=O)NCc3ccco3)[nH]c2c1 | 10 | 0.9 | 1.1 | -12 | 0 | -6
O=C(CSc1nc2ccccc2o1)NCc1ccco1 | 0 | 1 | 0.3 | 0 | -4 | 72*
O=C(COc1ccc(Br)cc1)N1CCN(c2ccc([N+](=O)[O-])c(N3CCCCC3)c2)CC1 | . | . | . | 11 | -2 | .
O=C(NCc1cccc(F)c1)C1CCN(S(=O)(=O)Cc2ccccc2)CC1 | -2 | 1 | 0.9 | -1 | -2 | 12
Cc1ccc(C(=O)C2CCN(CC(=O)Nc3ccc4c(c3)OCCO4)CC2)cc1 | 62* | 0.4 | 0.8 | -7 | 2 | 23
O=C(OCc1cc2ccccc2[nH]c1=O)c1ccccc1 | 44 | 0.6 | 0.4 | -6 | 0 | 59*
CN(C)c1nc(N2CCN(c3ccccc3)CC2)c(C#N)c(=O)o1 | -94 | 1.9 | 0 | -10 | -5 | 97*
CC(=O)CCc1oc2ccc(NC(C)=O)cc2c1-c1ccc(C)o1 | 21 | 0.8 | 0.5 | 27 | -3 | 46
CC(C)(CNS(=O)(=O)c1ccc(Cl)cc1)N1CCCCC1 | 6 | 0.9 | 0.4 | -14 | 1 | 64*
Cc1cc(C(=O)N2CCN(C(c3ccccc3)c3ccccc3)CC2)on1 | 77* | 0.2 | 0.3 | -10 | 2 | 69*
BrC(=C\c1ccccc1)/C=N/N1CCN(c2ccccn2)CC1 | -4 | 1 | 0.8 | -15 | -5 | 22
CCCc1nc(SCC(=O)N2c3ccccc3CC2C)c2c(C)c(C)sc2n1 (configuration not stated) | 94* | 0.1 | 0.4 | 18 | -1 | 64*
COc1ccc(CCN(C(=O)C(F)(F)F)C(C(=O)NC2CCCCC2)c2ccc(C)s2)cc1OC (configuration not stated) | 36 | 0.6 | 1 | 3 | 0 | 0
Cc1sc(NC(=O)c2ccco2)nc1-c1ccccc1 | 81* | 0.2 | 0.4 | 5 | 0 | 55*
Cc1ccc(S(=O)(=O)N2CCC(C(=O)Nc3ccc4c(c3)COC4=O)CC2)cc1 | -37 | 1.4 | 1.1 | -3 | -3 | -9
COc1ccc(S(=O)(=O)Cc2ccc(C(=O)N3CCN(c4cccc(C)c4)C(C)C3)o2)cc1 (configuration not stated) | 90* | 0.1 | 0.4 | 13 | 0 | 58*
COc1ccccc1CNC(=O)C(CCSC)NS(=O)(=O)c1ccc2c(c1)oc(=O)n2C (configuration not stated) | 4 | 1 | 0.1 | -9 | -5 | 91*
CCc1ccccc1NC(=O)CSc1nc(-c2ccccc2)nn1C(=O)c1cccc([N+](=O)[O-])c1 | 74* | 0.3 | 0.2 | . | . | 76*
O=S(=O)(Cc1cc(Cl)nc(-c2ccccc2)n1)c1ccccc1 | -38 | 1.4 | 0.1 | 0 | -2 | 92*
Cc1cccc(N2CCN(C(=O)CCCSc3nc4ccccc4[nH]3)CC2)c1C | 44 | 0.6 | 0.6 | 18 | -3 | 42
SMILES | CYP2C9 inhib | CYP2C9 activ | CYP2C19 act | CD11b adhes inh | CD11b adhes enh | CYP2C19 inh
Cc1cc(N(C)C)nc(SC(C)C)n1 | -23 | 1.2 | 1 | 1 | -2 | -1
Cc1c(OCc2ccccc2)c(=O)ccn1Cc1ccc(Cl)cc1 | 57* | 0.4 | 0.7 | -20 | 0 | 31
Cc1cc(Cl)ccc1OCCCC(=O)NCCN1C(=O)S/C(=C\c2cccnc2)C1=O | . | . | . | 14 | 8 | .
O=C(CN1C(=O)COc2ccccc21)NCCCN1CCc2ccccc2C1 | 3 | 1 | 0.9 | -25 | -3 | 6
Cc1nn(CCC#N)c2nc(-c3ccccc3)cc(C(F)(F)F)c12 | 0 | 1 | 0.9 | 36 | 1 | 10
Cc1cc(C)c(C#N)c(SCc2c(F)cccc2[N+](=O)[O-])n1 | . | . | . | -2 | 5 | .
CCOc1ccccc1N1CCN(Cc2cccc(OC)c2OC)CC1 | -7 | 1.1 | 0.5 | 4 | 1 | 48
Cc1cc(NCc2ccccn2)nc2ccccc12 | -197 | 3* | 0.4 | 7 | -3 | 56*
COC(=O)c1sccc1NC(=O)CSc1ccccc1NS(=O)(=O)c1ccc(F)cc1 | 74* | 0.3 | 0.7 | 32 | 4 | 27
CCOC(=O)CNC(=O)CSc1nc(Cc2cccs2)nc2ccccc12 | 44 | 0.6 | 0.4 | . | . | 58*
Cc1nc(NC(C)c2ccccc2)c2c3c(sc2n1)CCC3 (configuration not stated) | 56* | 0.4 | 0.2 | 7 | -2 | 84*
CC(C)C(=O)Nc1ccccc1N1CCN(C(=O)c2ccccc2)CC1 | 63* | 0.4 | 0.3 | -10 | 0 | 68*
Cc1ccc(C2C3=C(CCCC3=O)Nc3nc(SCC(=O)NCc4ccco4)[nH]c(=O)c32)cc1 (configuration not stated) | 1 | 1 | 1.2 | . | . | -16
COc1ccccc1NC(=O)CCC(=O)O | 56* | 0.4 | 0.9 | 2 | 7 | 14
c1ccc(SCc2nc(-c3cccnc3)no2)cc1 | 59* | 0.4 | 0.1 | 8 | 3 | 93*
Cc1ccccc1-n1c(SC/C(O)=C(\C#N)c2nc3ccccc3[nH]2)nnc1-c1ccncc1 | 95* | 0 | 0.1 | 10 | 3 | 86*
COc1ccc(N2C(=O)C3CCCN3C2c2ccccc2)cc1 (configuration not stated) | 6 | 0.9 | 1 | -6 | 2 | 4
COc1ccc(N(CC(=O)Nc2cc(C)on2)S(=O)(=O)c2cc(C)ccc2C)cc1 | 95* | 0 | 0 | -1 | -2 | 98*
Cc1ccccc1Cn1ccc(NC(=O)c2cnn3cccnc23)n1 | 50* | 0.5 | 0.5 | -2 | 2 | 45
COc1ccc2c(c1)O/C(=C\c1sccc1C)C2=O | . | . | . | 18 | 2 | .
Cn1c(Cl)c(C(=O)Nc2ccc(Cl)cc2)c2ccccc21 | -2 | 1 | 0.8 | 7 | -3 | 20
O=C1CC(O)(C(F)F)Oc2ccc3ccccc3c21 (configuration not stated) | 60* | 0.4 | 0.2 | -5 | 0 | 85*
CCOc1ccc(Cl)cc1S(=O)(=O)n1cnc2ccccc21 | 19 | 0.8 | 0 | -7 | 2 | 95*
